Results filed as inconclusive are left out. Activity calls are given as the source filed them. Calls come from the whole dose curve; as a rule, active = well fitted inhibition curve with a large enough effect; inconclusive = small, poorly fitted or top-dose-only effect; inactive = flat fitted curve, though single readings scatter.
Each molecule was assayed on Zika virus NS2B-NS3 protease (assay: Primary screen GU AMC qHTS for Zika virus inhibitors (AID 1347154;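 note: 0% = no-inhibitor control and -100% = no-enzyme control; nearly all actives have a fitted effect of over 70% in size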)). Details: Zika NS2B-NS3 unlinked protease, AMC fluorogenic substrate; series mostly up to 54.1 µM; activity change, negative = inhibition: at the top concentration.
Outline: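 Fluorogenic AMC-substrate cleavage by noncovalent NS2B-NS3 protease complex (25 nM, pH 8.0 Tris buffer with Tween 20) followed for 15 minutes at room temperature (~20% conversion). Percent inhibition from ex340/em450 signal change, fitted by 4-parameter Hill equation.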

Structure (SMILES) | activity change, negative = inhibition | outcome
CC(C(=O)O)c1ccc(CC2CCCC2=O)cc1 (stereo unspecified) | -3.4% (inactive) | –
CN=C(NC#N)NCCSCc1nc[nH]c1C | – | inactive
CC(=O)OCC1=C(C(=O)O)N2C(=O)[C@@H](NC(=O)Cc3cccs3)[C@H]2SC1 | -2.62% (inactive) | –
Nc1c2c(nc3ccccc13)CCCC2O (stereo unspecified) | -4.54% (inactive) | –
NC(=O)N1c2ccccc2C=Cc2ccccc21 | -0.871% (inactive) | –
CCCN1C[C@H](CSC)C[C@@H]2c3cccc4[nH]cc(c34)C[C@H]21 | -0.694% (inactive) | –
Nc1ncn([C@@H]2O[C@H](CO)[C@@H](O)[C@H]2O)c(=O)n1 | 0.884% (inactive) | –
O=c1[nH]c(=O)n([C@H]2C[C@H](O)[C@@H](CO)O2)cc1Br | 2.19% (inactive) | –
C[C@]12CCC(=O)C=C1CC[C@@H]1[C@@H]2CC[C@@]2(C)[C@H]1CC[C@]2(O)C(=O)CO | -2.47% (inactive) | –
O=C(CCCN1CCC(O)(c2cccc(C(F)(F)F)c2)CC1)c1ccc(F)cc1 | -3.38% (inactive) | –
CCN(CC)CCNC(=O)c1ccc(NC(C)=O)cc1 | -0.243% (inactive) | –
Cc1nc2c([nH]1)c(=O)n(C)c(=O)n2Cc1ccco1 | -3.93% (inactive) | –
COc1cc(C(=O)OCCCN2CCCN(CCCOC(=O)c3cc(OC)c(OC)c(OC)c3)CC2)cc(OC)c1OC | – | inactive
CO[C@@]1(NC(=O)CSCC#N)C(=O)N2C(C(=O)O)=C(CSc3nnnn3C)CS[C@@H]21 | -1.66% (inactive) | –
NC(=O)c1ncn([C@@H]2O[C@H](CO)[C@@H](O)[C@H]2O)c1O | -5.45% (inactive) | –
CC1=NS(=O)(=O)c2cc(Cl)ccc2N1 | – | inactive
CC(N=C(NC#N)Nc1ccncc1)C(C)(C)C (stereo unspecified) | – | inactive
CN(C)CC/C=C1\c2ccccc2COc2ccccc21 | – | inactive

Structure (SMILES) | activity change, negative = inhibition | outcome
CCCCNC(=O)NS(=O)(=O)c1ccc(C)cc1 | – | inactive
NC(=O)c1cn(Cc2c(F)cccc2F)nn1 | -1.38% (inactive) | –
c1ccc2c(c1)CCCC2C1=NCCN1 (stereo unspecified) | -5.4% (inactive) | –
CC(C)[N+](C)(CCOC(=O)C1c2ccccc2Oc2ccccc21)C(C)C | -2.11% (inactive) | –
CCCN(CCC)C(=O)C(CCC(=O)O)NC(=O)c1ccccc1 (stereo unspecified) | -2.72% (inactive) | –
CN(C)C(=O)Oc1cccc([N+](C)(C)C)c1 | 5.11% (inactive) | –
C=CCc1ccccc1OCC(O)CNC(C)C (stereo unspecified) | – | inactive
N[C@@H](COP(=O)(O)O)C(=O)O | – | inactive
CCC(=O)c1ccc2c(c1)N(CCCN(C)C)c1ccccc1S2 | -2.78% (inactive) | –
CNCCC(Oc1ccccc1OC)c1ccccc1 (stereo unspecified) | -4.3% (inactive) | –
CN(C)[C@@H]1C(=O)C(C(N)=O)=C(O)[C@@]2(O)C(=O)C3=C(O)c4c(O)ccc(Cl)c4[C@@H](O)[C@H]3C[C@@H]12 | -14.1% (inactive) | –
CCCN(CCC)CCc1cccc2c1CC(=O)N2 | -7.36% (inactive) | –
CCCNC(C)C(=O)Nc1ccccc1C (stereo unspecified) | -3.95% (inactive) | –
CCn1ccnc1CC1COc2ccccc2O1 (stereo unspecified) | -2.69% (inactive) | –
Cc1nnc(SCC2=C(C(=O)O)N3C(=O)[C@@H](NC(=O)Cn4cnnn4)[C@H]3SC2)s1 | -0.697% (inactive) | –
CN(C)CC[C@@H](c1ccc(Br)cc1)c1ccccn1 | -4.68% (inactive) | –
CC[N+](C)(C)c1cccc(O)c1 | 2.19% (inactive) | –
COc1cc(Cc2cnc(N)nc2N)cc(OC)c1OC | – | inactive

Source: PubChem BioAssay (NCATS)
